Source: PubChem (National Center for Advancing Translational Sciences (NCATS))
This is a sample that favours compounds with a hit; in the whole collection about 8% have one here.
HT1080NT lethal: kills 2HG-producing HT-1080-NT fibrosarcoma cells | HT-1080-NT fibrosarcoma viability, CellTiter-Glo ATP luminescence, 48 h | Potency, µM (top dose mostly 46.1 µM), for inactives: at the top dose activity, negative = less viability, actives largely listed as cytotoxic | 360,000 tested, 1.6% active | AID 686970;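 also: NT is the 2HG producing partner of a matched IDH1 knockdown line; 0% = DMSO-treated cells and -100% = media-only wells without cells; nearly all actives have a fitted effect of over 55% in size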
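Fibrosarcoma NT cells, 750 per well in 5% FBS RPMI, were exposed to compound for 48 hours. Viability: CellTiter-Glo luminescence.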
HT1080 IDH1KD tx: toxicity to HT-1080 IDH1 knockdown cells (counter line) | HT-1080 IDH1 knockdown viability, ATP luminescence, 48 h | Potency, µM (series often up to 46.1 µM), inactives show top-dose activity, negative = toxicity, hits mostly cytotoxic | 360,000 tested, 2% active;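 also: 0% = DMSO wells and -100% = cell-free medium wells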
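Viability of IDH1-knockdown HT-1080 fibrosarcoma cells was assessed by CellTiter-Glo after 48 h at 37 °C with titrated compound; concentration-effect curves were classified by fit quality and response size.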
KB-3-1 tox: kills parental KB-3-1 adenocarcinoma cells. KB-3-1 viability, CellTiter-Glo ATP luminescence, 72 h. Potency, µM (series often up to 46.1 µM), usual class: cytotoxic. 400,000 tested, 1.4% active. AID 1347075; also: nearly all actives have a fitted effect of over 60% in size
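KB-3-1 parental drug-naive adenocarcinoma cells in DMEM/10% FBS, incubated 72 h at 37 C with pin-transferred compounds across a concentration series. Viability by CellTiter-Glo luminescence; concentration-response curves fitted after normalization.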
KB-V1 MDR tox: KB-V1 MDR subline cytotoxicity; KB-V1 MDR cells viability, CellTiter-Glo, 72 h; Potency, µM (top dose mostly 46.1 µM), most hits filed as cytotoxic; 400,000 tested, 3.4% active; AID 1347076; also: nearly all actives have a fitted effect of over 60% in size
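KB-V1, DMEM (no phenol red) + 10% FBS; cpd pin-transferred, titration series; 72 h, 37 degrees C; CellTiter-Glo, luminescence. Data normalized, curve-fit.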
Starred values were filed as active, the others as inactive; i = inactive; ? = inconclusive; . = no result shown. Calls follow the shape of the dose curve; as a rule, active = well fitted curve in the direction sought with a large enough effect; inconclusive = small, poorly fitted or top-dose-only effect, or another doubt; inactive = no such curve, though single readings can be large; an effect the other way counts as inactive or inconclusive. Unless noted, % is scaled to controls: 0 for no effect and ±100 for the full control effect; potency is read from the fitted curve at half-maximal effect.

SMILES | HT1080NT lethal | HT1080 IDH1KD tx | KB-3-1 tox | KB-V1 MDR tox
NC(Cc1ccc(Cl)cc1)c1csc(Nc2cc(Oc3ccccc3)ncn2)n1 (stereo not given) | 18µM* | 18µM* | ? | ?
NC(Cc1ccc(F)cc1)c1csc(Nc2cc(Oc3ccccc3)ncn2)n1 (stereo not given) | ? | 16µM* | ? | ?
NC(Cc1ccc(F)cc1)c1csc(Nc2cc(NCc3ccco3)ncn2)n1 (stereo not given) | 18µM* | 16µM* | i | ?
NC(c1csc(Nc2cc(NCc3ccco3)ncn2)n1)c1ccccc1Cl (stereo not given) | ? | -14% | i | i
NC(COCc1ccccc1)c1csc(Nc2cc(Oc3ccccc3)ncn2)n1 (stereo not given) | 23µM* | ? | i | ?
CCN1C(=O)c2ccccc2Sc2ccc(NC(=O)Nc3ccc(Br)c(C)c3)cc21 | . | . | i | ?
